Results reported in PubChem BioAssay AID651658 (Broad Institute, 2012).
About 5,100 (1.5%) of roughly 340,000 compounds were called active. The entries come from a sample that favours actives as a whole. A number with no mark means an inactive call.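 How the source made its calls: active means mean Tm shift, scaled 0 neutral to 100 positive control, at about 1.3% or above, every replicate too (limit read from the data); inconclusive means no clear call, values can overlap the other calls; inactive means the rest.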

These compounds were tested against Fibroblast growth factor 22 (Homo sapiens) (UniProt Q9HCT0) (assay: binders of human FGF22 protein, primary screen, FGF22 synaptogenesis inhibitor project, biophysical, thermal shift, single point (AID 651658)). Conditions: recombinant FGF22 thermal shift, SYPRO orange fluorescence; at 9.99 µM; stronger effect = higher value; percent of sucrose octasulfate shift, DMSO zero.
Chain of Fibroblast growth factor 22 (Homo sapiens) (Q9HCT0 whole entry, looked up): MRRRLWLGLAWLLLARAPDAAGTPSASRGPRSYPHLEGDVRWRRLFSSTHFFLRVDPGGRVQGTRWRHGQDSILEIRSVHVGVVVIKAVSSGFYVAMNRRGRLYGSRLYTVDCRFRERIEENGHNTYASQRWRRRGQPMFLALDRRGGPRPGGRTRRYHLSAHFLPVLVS

SMILES | activity (Tm shift, normalised)
O=C(C[C@H]1C[C@H]2c3cc(NC(=O)Nc4ccc(F)cc4)ccc3O[C@H]2[C@H](CO)O1)NCC1CC1 | 0.011%
O=C(Cc1ccccc1)N1CC2(C1)[C@H](c1ccccc1)[C@@H](CO)N2C(=O)c1cccnc1 | -0.085%
CCc1nc2ccccc2c(C(=O)OC2CCCCC2=O)c1C (stereo not drawn) | 0.135%
COc1ccc(CCN2C(=O)[C@@]3(Cc4ccccc42)c2ccccc2C(=O)N(Cc2ccccc2C(F)(F)F)[C@H]3c2ccc(CO)cc2)cc1 | -0.145%
CS(=O)(=O)c1ccc2nc(NC(=O)c3ccc(Cl)nc3)sc2c1 | 1.36% (active)
O=C(C[C@H]1CC[C@@H](NC(=O)Nc2ccc(F)cc2)[C@@H](CO)O1)NCCN1CCCC1 | -0.13%
CCCNC(=O)Nc1ccc2c(c1)C(=O)N(C)[C@H]1CC[C@H](CC(=O)NCC3CCCCC3)O[C@@H]1CO2 | -0.32%
O=C(Cn1cnc2c(OCc3ccccc3)ncnc21)NCCCn1ccnc1 | 43.3% (active)
C[C@@H]1CCCCO[C@@H](CN(C)Cc2ccc(C(=O)O)cc2)[C@H](C)CN([C@H](C)CO)C(=O)c2cc(NS(=O)(=O)c3cccs3)ccc2O1 | -0.274%
Cc1ccc(OCC(=O)Nc2ccc(N3CCN(C(=O)c4ccco4)CC3)cc2)c(C)c1 | -0.015%
O=C(CC(=O)c1cccnc1)c1ccccc1 | -0.031%
COc1ccc(COCC(O)CN2CCC(C(N)=O)CC2)cc1 (stereo not drawn) | -0.009%
COc1ccc(S(=O)(=O)Nc2ccc3c(c2)CC(=O)N([C@H](C)CO)C[C@H](C)[C@@H](CN(C)C(=O)NC(C)C)O3)cc1 | -0.229%
O=C(c1cnccn1)N1CC(=O)N2[C@H](C1)[C@H](c1ccc(/C=C/c3ccccc3)cc1)[C@@H]2CO | -0.069%
C[C@H]1CN([C@@H](C)CO)C(=O)Cc2cc(N(C)C)ccc2O[C@@H]1CN(C)S(=O)(=O)c1ccc(F)cc1 | -0.149%
C/C=C/c1ccc([C@@H]2[C@H](CO)N(S(=O)(=O)Cc3ccccc3)C23CN(C(=O)C2CCOCC2)C3)cc1 | -0.098%
Cc1ccccc1-c1ccc2c(c1)O[C@H](CN(C)Cc1ccc(C(=O)O)cc1)[C@@H](C)CN([C@H](C)CO)S2(=O)=O | -0.18%
C[C@H]1CN([C@@H](C)CO)C(=O)CCCn2nncc2CO[C@H]1CN(C)S(=O)(=O)c1ccccc1C#N | -0.016%
O=C(Nc1cccc(F)c1)N[C@@H]1CC[C@@H](CCn2cc(Cc3ccccc3)nn2)O[C@@H]1CO | 0.097%
O=C(CN1CCOCC1)N1CC(=O)N2[C@H](C1)[C@H](c1ccc(/C=C/c3ccccc3)cc1)[C@@H]2CO | -0.125%
N#Cc1cc([N+](=O)[O-])ccc1NC(=O)COC(=O)c1cnccn1 | -0.067%
Cc1cc(Cl)ccc1OCCCC(=O)Nc1cccc(-n2cnnn2)c1 | 0.032%
COc1ccc(OCCCn2cccc2/C=C2/C(=N)N3OC(C)=CC3=NC2=O)cc1 | 43.6% (active)
Cc1cc(C)cc(NC(=O)CCN2C(=O)c3ccccc3C2=O)c1 | 0.073%
CCc1ccccc1NC(=O)CN(C)S(=O)(=O)c1ccc2c(c1)c(=O)n(C)c(=O)n2C | -0.036%

SMILES | activity (Tm shift, normalised)
COc1ccc2c3c(n(C)c2c1)[C@@H](CO)N(C(=O)Nc1ccc(F)cc1)CC31CCN(C(=O)c2cccnc2)CC1 | -0.306%
COc1cc2nc(CN(C)Cc3ccc(F)cc3)[nH]c(=O)c2cc1OC | -0.106%
O=C(NC(=S)Nc1cccc2c(O)cccc12)c1cccc(Br)c1 | -0.32%
O=C(Cc1ccncc1)N[C@H]1CC[C@H](CCn2cc(-c3ccccc3F)nn2)O[C@@H]1CO | 0.035%
Cc1cc([N+](=O)[O-])ccc1NS(=O)(=O)c1ccccc1 | 1.12%
O=C(C1CCCC1)N1[C@H](CO)[C@@H]2c3ccccc3N(S(=O)(=O)c3ccccc3)C[C@@H]21 | 0.581%
COCC#Cc1ccc2c(c1)O[C@H](CN(C)CC1CC1)[C@H](C)CN([C@H](C)CO)S2(=O)=O | 0.379%
O=C(NCCc1ccccc1)c1c[nH]c2ccc(F)cc2c1=O | 0.52%
COC(=O)c1c(C)[nH]c(C)c1-c1ccc([N+](=O)[O-])cc1 | 0.028%
C[C@@H]1CN([C@@H](C)CO)C(=O)c2cc(NS(=O)(=O)c3cn(C)cn3)ccc2O[C@@H]1CN(C)C(=O)NC1CCCCC1 | -0.419%
O=C(C[C@@H]1CC[C@@H](NC(=O)c2ccc3c(c2)OCO3)[C@H](CO)O1)NCc1ccc(F)cc1 | -0.125%
O=C(C1CCCCC1)N1[C@H](CO)[C@@H](c2ccccc2)C12CN(Cc1cccc(Cl)c1)C2 | -0.133%
CO[C@H](CN(C)C(=O)c1cnccn1)[C@@H](C)CN([C@@H](C)CO)S(=O)(=O)c1ccccc1 | 0.08%
CCNC(=O)c1cc2c(c(-c3cccc(C4=CCCC4)c3)n1)[C@H](CCO)N([S@@](=O)C(C)(C)C)C2 | 0.297%
C[C@H](CO)N1C[C@H](C)[C@H](CN(C)Cc2ccncc2)Oc2ncc(C#CCC3CCCCC3)cc2C1=O | -0.367%
Cc1ccc(NC(=O)CSc2nc(CSc3ccc(C)cc3)cc(=O)[nH]2)cc1 | 44% (active)
O=C(Nc1ccc(Cl)cc1)C1c2cccc[n+]2CC(=O)N1Cc1ccc2c(c1)OCO2 (stereo not drawn) | -0.124%
O=C(N[C@@H]1CC[C@@H](CCNS(=O)(=O)c2ccccc2Cl)O[C@@H]1CO)c1ccccc1 | -0.098%
COc1cccc(/C=N/Nc2cc(C)nc(-c3ccccc3O)n2)c1O | 43% (active)
O=c1cnnc(Nc2ccccc2F)[nH]1 | 43.4% (active)
C[C@H]1CN([C@@H](C)CO)S(=O)(=O)c2ccc(C3=CCCC3)cc2O[C@H]1CN(C)C(=O)Cc1ccncc1 | 0.421%
O=C1CN(C(=O)COC(=O)/C=C/c2ccc(F)cc2)c2ccccc2N1 | 0.119%
C[C@H](CO)N1C[C@H](C)[C@@H](CN(C)S(=O)(=O)c2ccc(F)cc2)Oc2cc(C3=CCCC3)ccc2S1(=O)=O | -0.123%
N#CCC(=O)NC(=O)NCC1CC1 | 45.2% (active)
CN(CCc1ccccc1)C(=O)c1cccc(NC(=O)Cc2ccc([N+](=O)[O-])cc2)c1 | -0.076%

SMILES | activity (Tm shift, normalised)
O=C(Nc1c2c(nc3ccccc13)CCCC2)c1ccccc1Br | 44.2% (active)
COc1ccc(NC(=O)N[C@H]2CC[C@@H](CCNC(=O)c3cc(Cl)cc(Cl)c3)O[C@H]2CO)cc1 | 0.37%
C=CCN1C2CCCC1CC(NC(=S)Nc1cccc(OC)c1)C2 (stereo not drawn) | 43.2% (active)
CN(C)C(=O)c1cccc(-c2ccccc2[C@@H]2[C@@H](CO)N(C(=O)C3CCCCC3)[C@H]2C#N)c1 | 0.22%
CN(CC(=O)Nc1cccc(F)c1)C(=O)CC1CCCC1 | 0.042%
CNC[C@H]1Oc2ncc(-c3ccccc3F)cc2C(=O)N([C@H](C)CO)C[C@H]1C | -0.078%
COC(=O)Cc1nc2c(N)nc(N)nc2[nH]c1=O | 44% (active)
O=C(O)CSCC(=O)Nc1ccc(C(F)(F)F)cc1 | 43% (active)
CC(C)NC(=O)Nc1ccc2c(c1)C(=O)N([C@@H](C)CO)C[C@H](C)[C@@H](CN(C)Cc1ccc(C(=O)O)cc1)OCCCC[C@H](C)O2 | 0.548%
Cn1c2ccccc2c(=O)c2c(O)cccc21 | 43.7% (active)
COCC(=O)Nc1ccc2c(c1)C(=O)N(C)[C@@H]1CC[C@H](CC(=O)NCC3CC3)O[C@H]1CO2 | 0.038%
CCOc1ccc(NC(=O)CSc2nc3c(c(=O)n2-c2ccccc2OC)SCC3)cc1 | -0.136%
O=C(/C=C/c1ccc2c(c1)OCCO2)c1ccc(O)cc1 | 2.05% (active)
NS(=O)(=O)c1ccc(NC(=O)COC(=O)c2c3c(nc4ccccc24)/C(=C\c2ccc4c(c2)OCO4)CCC3)cc1 | -0.081%
O=C(c1ccc2c(c1)N(Cc1ccc(F)cc1)C(=O)c1ccccc1S2(=O)=O)N1CCN(c2ccccn2)CC1 | 44.2% (active)
O=C(Nc1ccc(Cl)cc1)Nc1ccc(Oc2cccnc2)nc1 | 0.04%
Cc1oc(-c2ccccc2F)nc1CS(=O)CC(=O)NCCN1CCCCC1C (stereo not drawn) | -0.146%
CCc1ccccc1NC(=O)CSc1nnc(-c2ccncc2)o1 | -0.04%
Cc1cc(C)cc(OCC(=O)NC(C)c2ccccc2)c1 (stereo not drawn) | 0.179%
COc1ccc(Cc2nnc(N/N=C/c3ccccc3O)[nH]c2=O)cc1OC | 0.017%
CN(C)C(=O)c1ccc(-c2ccc([C@@H]3[C@@H](CO)N4CCCCN(CC5CC5)C[C@H]34)cc2)cc1 | -0.109%
CC[C@@]1(C(=O)OC)N[C@H](CN(C)C(C)=O)[C@@H]2C(=O)N(C)C(=O)[C@@H]21 | 43.4% (active)
C[C@H](CO)N1C[C@H](C)[C@H](CN(C)S(=O)(=O)c2cccs2)Oc2c(NC(=O)Nc3ccc4c(c3)OCO4)cccc2C1=O | -0.125%
